Source: publication PMC7862700, “An all-to-all approach to the identification of sequence-specific readers for epigenetic DNA modifications on cytosine”

Experiments:
Experiment in all cases: DAPPL (digital affinity profiling via proximity ligation, sequencing); 10 mM Tris-HCl pH 7.5, 50 mM NaCl, 1 mM DTT, 4% glycerol, room temperature, 30 min; GST-TFs on glutathione beads, 16-mer random dsDNA library, 0.1% formaldehyde crosslink after washing; high values mean tight binding
FEV = target: T1, FEV (Homo sapiens, UniProt Q99581 1-238); details: protein: recombinant; tags: N-terminal GST; dsDNA, one strand shown
T1 sequence: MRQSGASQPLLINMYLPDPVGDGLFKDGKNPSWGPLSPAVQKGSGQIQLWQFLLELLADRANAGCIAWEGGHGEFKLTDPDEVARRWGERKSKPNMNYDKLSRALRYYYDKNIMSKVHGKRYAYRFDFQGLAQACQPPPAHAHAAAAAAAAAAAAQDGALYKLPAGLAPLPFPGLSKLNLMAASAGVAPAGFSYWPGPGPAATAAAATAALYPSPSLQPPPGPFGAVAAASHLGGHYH
Outline: (§1)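 Binding signal is given per hexamer as its read frequency for a factor divided by its frequency in the tag-only sample. GST-fused human transcription factors were expressed in yeast, captured on glutathione beads, barcoded with DNA and pooled with that sample, then incubated with 200 nmole of a 16-mer random double-stranded DNA library in Tris/NaCl/DTT/glycerol buffer for 30 min at room temperature. The pools were then washed, crosslinked, proximity-ligated, amplified by PCR and sequenced on an Illumina NextSeq500.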

ETV5 = ETV5 (Homo sapiens, UniProt P41161 1-510); details: protein: recombinant; tags: N-terminal GST; dsDNA, one strand shown
Outline: as §1

HSF1 = HSF1 (Homo sapiens, UniProt Q00613 1-529); details: protein: recombinant; tags: N-terminal GST; chain copies: 3; dsDNA, one strand shown
Outline: as §1

SPIC = target: T2, SPIC (Homo sapiens, UniProt Q8N5J4 1-248); details: protein: recombinant; tags: N-terminal GST; dsDNA, one strand shown
T2 sequence: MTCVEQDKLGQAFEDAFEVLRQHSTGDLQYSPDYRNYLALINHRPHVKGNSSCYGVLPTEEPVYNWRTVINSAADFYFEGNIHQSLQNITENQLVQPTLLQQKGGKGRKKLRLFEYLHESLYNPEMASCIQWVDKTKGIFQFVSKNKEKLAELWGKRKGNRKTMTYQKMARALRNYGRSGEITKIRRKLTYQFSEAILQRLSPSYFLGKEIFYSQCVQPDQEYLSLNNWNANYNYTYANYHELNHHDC
Outline: as §1

ELF4 = ELF4 (Homo sapiens, UniProt Q99607 1-663); details: protein: recombinant; tags: N-terminal GST; dsDNA, one strand shown
Outline: as §1

ELK4 = target: T3, ELK4 (Homo sapiens, UniProt P28324-2 1-405); details: protein: recombinant; tags: N-terminal GST; dsDNA, one strand shown
T3 sequence: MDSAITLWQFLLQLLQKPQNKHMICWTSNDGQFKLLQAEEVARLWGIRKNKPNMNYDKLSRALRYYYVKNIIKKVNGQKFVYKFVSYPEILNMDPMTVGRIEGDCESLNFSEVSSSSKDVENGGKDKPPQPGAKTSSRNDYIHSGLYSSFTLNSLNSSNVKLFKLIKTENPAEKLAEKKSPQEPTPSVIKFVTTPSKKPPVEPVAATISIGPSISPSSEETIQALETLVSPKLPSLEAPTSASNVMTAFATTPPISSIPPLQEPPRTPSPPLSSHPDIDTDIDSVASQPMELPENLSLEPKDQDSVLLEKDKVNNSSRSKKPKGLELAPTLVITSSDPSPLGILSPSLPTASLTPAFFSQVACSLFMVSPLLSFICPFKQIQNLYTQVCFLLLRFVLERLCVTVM
Outline: as §1

ETV2 = target: T4, ETV2 (Homo sapiens, UniProt O00321 1-342); details: protein: recombinant; tags: N-terminal GST; dsDNA, one strand shown
T4 sequence: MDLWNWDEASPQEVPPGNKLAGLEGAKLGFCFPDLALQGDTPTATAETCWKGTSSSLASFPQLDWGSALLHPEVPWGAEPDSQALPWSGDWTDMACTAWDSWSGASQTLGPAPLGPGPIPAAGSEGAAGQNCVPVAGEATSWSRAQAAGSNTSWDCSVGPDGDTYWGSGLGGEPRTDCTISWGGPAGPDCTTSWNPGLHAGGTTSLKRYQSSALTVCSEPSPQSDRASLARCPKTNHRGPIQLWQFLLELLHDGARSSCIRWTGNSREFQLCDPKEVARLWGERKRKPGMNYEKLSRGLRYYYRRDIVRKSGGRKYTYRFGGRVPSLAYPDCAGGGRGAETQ
Outline: as §1

ELF3 = target: T5, ELF3 (Homo sapiens, UniProt P78545 1-371); details: protein: recombinant; tags: N-terminal GST; dsDNA, one strand shown
T5 sequence: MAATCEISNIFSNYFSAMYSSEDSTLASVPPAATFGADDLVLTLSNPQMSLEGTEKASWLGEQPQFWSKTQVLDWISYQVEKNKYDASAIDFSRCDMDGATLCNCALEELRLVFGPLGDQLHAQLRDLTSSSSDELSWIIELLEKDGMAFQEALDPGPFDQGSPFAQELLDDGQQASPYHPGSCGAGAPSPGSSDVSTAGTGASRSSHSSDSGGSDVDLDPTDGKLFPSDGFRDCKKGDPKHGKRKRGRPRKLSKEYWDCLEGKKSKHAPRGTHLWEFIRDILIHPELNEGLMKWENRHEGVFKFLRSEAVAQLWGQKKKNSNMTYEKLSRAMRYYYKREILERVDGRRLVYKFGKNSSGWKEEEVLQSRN
Outline: as §1

CRX = CRX (Homo sapiens, UniProt O43186 1-299); details: protein: recombinant; tags: N-terminal GST; dsDNA, one strand shown
Outline: as §1

ETV1 = ETV1 (Homo sapiens, UniProt P50549 1-477); details: protein: recombinant; tags: N-terminal GST; dsDNA, one strand shown
Outline: as §1

ERF = target: T6, ERF (Homo sapiens, UniProt P50548 1-548); details: protein: recombinant; tags: N-terminal GST; dsDNA, one strand shown
T6 sequence: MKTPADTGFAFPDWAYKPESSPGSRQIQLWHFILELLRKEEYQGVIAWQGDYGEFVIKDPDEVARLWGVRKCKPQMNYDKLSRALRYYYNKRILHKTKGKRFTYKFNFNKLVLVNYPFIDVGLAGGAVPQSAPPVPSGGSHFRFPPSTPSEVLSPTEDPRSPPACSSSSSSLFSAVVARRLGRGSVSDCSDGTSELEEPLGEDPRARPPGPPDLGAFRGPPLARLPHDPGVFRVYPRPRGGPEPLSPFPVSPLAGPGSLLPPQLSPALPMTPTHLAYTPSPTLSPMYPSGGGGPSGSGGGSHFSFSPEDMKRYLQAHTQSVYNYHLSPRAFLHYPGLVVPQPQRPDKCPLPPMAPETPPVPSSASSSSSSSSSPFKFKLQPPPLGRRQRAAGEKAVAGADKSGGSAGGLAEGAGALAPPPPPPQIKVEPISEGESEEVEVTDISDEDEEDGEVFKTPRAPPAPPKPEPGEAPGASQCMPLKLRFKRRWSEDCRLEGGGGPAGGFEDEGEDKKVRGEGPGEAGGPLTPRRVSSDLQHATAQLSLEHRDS
Outline: as §1

ETV3L = target: T7, ETV3L (Homo sapiens, UniProt Q6ZN32 1-361); details: protein: recombinant; tags: N-terminal GST; dsDNA, one strand shown
T7 sequence: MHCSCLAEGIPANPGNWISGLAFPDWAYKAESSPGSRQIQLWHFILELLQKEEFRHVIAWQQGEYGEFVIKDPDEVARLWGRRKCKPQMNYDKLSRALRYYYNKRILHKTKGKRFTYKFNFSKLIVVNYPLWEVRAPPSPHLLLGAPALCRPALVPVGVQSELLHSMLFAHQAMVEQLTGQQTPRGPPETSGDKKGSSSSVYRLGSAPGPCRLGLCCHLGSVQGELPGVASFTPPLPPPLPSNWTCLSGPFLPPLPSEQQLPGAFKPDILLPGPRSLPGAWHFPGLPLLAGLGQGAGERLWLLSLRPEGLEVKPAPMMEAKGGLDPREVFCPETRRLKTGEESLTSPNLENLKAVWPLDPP
Outline: as §1

ETS2 = target: T8, ETS2 (Homo sapiens, UniProt P15036 1-469); details: protein: recombinant; tags: N-terminal GST; dsDNA, one strand shown
T8 sequence: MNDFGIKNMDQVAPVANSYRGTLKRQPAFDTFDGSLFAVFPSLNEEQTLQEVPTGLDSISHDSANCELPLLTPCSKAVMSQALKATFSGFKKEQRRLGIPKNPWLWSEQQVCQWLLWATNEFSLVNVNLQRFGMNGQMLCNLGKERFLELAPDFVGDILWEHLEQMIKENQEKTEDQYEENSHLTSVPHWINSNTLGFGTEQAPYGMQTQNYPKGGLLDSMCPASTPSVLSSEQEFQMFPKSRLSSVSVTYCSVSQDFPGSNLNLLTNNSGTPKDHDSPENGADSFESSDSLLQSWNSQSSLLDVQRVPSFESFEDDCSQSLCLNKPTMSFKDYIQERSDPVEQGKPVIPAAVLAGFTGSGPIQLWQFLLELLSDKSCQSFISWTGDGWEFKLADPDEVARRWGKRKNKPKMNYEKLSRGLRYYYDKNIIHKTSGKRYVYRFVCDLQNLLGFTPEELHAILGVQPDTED
Outline: as §1

SPDEF = target: T9, SPDEF (Homo sapiens, UniProt O95238 1-335); details: protein: recombinant; tags: N-terminal GST; dsDNA, one strand shown
T9 sequence: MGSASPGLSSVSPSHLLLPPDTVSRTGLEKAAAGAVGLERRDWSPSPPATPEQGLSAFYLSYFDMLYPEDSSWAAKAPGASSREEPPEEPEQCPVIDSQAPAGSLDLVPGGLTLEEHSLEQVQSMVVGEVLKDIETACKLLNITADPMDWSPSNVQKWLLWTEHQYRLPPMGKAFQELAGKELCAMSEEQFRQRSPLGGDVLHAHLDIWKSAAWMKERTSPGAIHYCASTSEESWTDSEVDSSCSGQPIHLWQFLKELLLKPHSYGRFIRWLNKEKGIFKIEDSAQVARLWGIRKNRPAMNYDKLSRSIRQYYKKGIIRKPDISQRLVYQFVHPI
Outline: as §1

ETV7 = target: T10, ETV7 (Homo sapiens, UniProt Q9Y603 1-341); details: protein: recombinant; tags: N-terminal GST; dsDNA, one strand shown
T10 sequence: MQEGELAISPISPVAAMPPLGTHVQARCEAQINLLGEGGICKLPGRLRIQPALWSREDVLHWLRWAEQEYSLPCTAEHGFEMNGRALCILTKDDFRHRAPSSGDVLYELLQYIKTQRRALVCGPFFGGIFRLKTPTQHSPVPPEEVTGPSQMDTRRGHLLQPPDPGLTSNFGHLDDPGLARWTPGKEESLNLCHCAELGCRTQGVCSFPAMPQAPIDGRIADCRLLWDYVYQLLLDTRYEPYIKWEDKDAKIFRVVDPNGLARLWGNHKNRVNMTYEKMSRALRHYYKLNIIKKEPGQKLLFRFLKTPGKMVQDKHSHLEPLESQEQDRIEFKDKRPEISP
Outline: as §1

ELF5 = target: T11, ELF5 (Homo sapiens, UniProt Q9UKW6-2 1-255); details: protein: recombinant; tags: N-terminal GST; dsDNA, one strand shown
T11 sequence: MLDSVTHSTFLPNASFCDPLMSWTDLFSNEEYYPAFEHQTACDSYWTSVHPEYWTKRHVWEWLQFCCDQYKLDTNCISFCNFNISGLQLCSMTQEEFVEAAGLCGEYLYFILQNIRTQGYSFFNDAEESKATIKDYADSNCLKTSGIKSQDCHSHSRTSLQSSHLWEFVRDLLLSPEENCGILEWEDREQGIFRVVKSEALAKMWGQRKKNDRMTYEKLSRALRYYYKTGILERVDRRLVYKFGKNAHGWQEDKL
Outline: as §1

ETV3 = target: T12, ETV3 (Homo sapiens, UniProt P41162-2 1-143); details: protein: recombinant; tags: N-terminal GST; dsDNA, one strand shown
T12 sequence: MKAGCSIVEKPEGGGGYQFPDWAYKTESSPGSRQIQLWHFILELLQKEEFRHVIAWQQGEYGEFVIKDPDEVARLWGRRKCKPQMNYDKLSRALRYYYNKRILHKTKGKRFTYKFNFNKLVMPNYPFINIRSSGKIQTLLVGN
Outline: as §1

ETV6 = ETV6 (Homo sapiens, UniProt P41212 1-452); details: protein: recombinant; tags: N-terminal GST; dsDNA, one strand shown
Outline: as §1

CRX, sequence (O43186 whole entry): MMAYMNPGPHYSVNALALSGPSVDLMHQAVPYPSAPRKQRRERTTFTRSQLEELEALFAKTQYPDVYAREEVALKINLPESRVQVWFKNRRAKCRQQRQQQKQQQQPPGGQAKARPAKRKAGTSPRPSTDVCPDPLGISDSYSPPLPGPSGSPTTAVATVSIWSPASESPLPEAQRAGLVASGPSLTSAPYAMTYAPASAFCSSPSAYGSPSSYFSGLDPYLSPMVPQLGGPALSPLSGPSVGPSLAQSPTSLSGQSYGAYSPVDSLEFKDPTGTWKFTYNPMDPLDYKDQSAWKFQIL
ETV6, sequence (P41212 whole entry): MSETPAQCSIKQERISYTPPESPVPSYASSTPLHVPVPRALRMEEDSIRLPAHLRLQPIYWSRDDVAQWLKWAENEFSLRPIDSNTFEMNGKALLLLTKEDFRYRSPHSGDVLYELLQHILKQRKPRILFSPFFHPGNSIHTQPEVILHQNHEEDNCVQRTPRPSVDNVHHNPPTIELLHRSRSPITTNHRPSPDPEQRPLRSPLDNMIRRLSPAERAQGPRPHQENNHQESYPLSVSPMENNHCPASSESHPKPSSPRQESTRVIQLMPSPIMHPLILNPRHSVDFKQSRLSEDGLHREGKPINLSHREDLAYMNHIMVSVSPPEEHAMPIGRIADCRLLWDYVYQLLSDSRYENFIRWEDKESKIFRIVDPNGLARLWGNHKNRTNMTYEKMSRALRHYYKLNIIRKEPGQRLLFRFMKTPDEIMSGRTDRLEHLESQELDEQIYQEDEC
HSF1, sequence (Q00613 whole entry): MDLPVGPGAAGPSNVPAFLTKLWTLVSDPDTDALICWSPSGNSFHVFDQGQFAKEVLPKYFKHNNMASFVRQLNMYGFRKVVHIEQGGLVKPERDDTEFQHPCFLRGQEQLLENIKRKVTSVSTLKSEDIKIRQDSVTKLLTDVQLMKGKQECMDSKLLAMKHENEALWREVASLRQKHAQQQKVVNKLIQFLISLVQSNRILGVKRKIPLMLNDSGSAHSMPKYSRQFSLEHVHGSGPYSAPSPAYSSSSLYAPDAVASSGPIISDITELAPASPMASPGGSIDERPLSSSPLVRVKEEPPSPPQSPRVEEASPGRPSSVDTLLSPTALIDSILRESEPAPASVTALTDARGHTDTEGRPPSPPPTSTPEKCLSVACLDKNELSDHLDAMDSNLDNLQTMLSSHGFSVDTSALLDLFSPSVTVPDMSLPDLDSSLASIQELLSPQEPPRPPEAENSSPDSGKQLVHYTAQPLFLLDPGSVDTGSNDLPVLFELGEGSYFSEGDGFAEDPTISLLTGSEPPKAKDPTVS
ELF4, sequence (Q99607 whole entry): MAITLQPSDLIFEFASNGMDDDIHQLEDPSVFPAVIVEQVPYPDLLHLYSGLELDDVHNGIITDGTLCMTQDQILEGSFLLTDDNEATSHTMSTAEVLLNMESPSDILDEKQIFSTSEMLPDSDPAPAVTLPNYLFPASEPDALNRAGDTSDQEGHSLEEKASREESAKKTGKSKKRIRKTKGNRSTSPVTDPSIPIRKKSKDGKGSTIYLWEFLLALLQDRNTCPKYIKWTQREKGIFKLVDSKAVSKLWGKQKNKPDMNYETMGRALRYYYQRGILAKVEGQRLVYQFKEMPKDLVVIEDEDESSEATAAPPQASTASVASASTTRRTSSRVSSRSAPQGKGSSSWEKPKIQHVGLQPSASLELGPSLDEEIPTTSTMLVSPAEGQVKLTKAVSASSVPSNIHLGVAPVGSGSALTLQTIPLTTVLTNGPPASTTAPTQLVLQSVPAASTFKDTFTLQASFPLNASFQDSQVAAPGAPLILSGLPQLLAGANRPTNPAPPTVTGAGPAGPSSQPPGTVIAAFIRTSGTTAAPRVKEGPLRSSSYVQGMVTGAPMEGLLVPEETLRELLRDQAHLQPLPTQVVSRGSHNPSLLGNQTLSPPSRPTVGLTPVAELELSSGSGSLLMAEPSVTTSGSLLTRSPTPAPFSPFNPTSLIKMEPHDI
ETV5, sequence (P41161 whole entry): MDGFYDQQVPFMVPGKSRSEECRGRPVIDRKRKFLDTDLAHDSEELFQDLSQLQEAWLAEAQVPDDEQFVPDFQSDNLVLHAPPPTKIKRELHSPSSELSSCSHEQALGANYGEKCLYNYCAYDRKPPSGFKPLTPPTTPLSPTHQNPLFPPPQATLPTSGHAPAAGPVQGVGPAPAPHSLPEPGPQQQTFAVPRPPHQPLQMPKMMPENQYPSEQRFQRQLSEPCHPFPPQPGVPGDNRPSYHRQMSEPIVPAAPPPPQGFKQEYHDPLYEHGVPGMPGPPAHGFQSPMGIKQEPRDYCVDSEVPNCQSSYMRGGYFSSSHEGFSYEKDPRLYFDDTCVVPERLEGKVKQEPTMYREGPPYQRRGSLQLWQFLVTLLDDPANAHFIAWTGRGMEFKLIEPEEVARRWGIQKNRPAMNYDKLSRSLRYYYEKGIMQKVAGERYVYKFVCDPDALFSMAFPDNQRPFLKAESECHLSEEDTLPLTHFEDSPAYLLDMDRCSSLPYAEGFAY
ETV1, sequence (P50549 whole entry): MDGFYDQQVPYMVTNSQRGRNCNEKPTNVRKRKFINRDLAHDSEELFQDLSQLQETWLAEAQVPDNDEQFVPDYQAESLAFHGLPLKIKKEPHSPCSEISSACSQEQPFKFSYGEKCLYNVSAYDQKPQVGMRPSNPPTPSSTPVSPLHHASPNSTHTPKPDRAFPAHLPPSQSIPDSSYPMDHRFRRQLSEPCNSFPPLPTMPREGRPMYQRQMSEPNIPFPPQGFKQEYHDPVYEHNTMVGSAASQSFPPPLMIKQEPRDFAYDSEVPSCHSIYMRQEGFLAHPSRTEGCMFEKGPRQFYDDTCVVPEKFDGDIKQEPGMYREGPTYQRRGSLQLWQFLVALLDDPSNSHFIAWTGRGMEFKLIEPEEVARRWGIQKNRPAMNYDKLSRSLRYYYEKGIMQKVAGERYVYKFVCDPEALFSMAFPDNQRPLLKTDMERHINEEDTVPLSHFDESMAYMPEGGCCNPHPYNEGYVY

## TTACTA
FEV
  binding signal: 1.14 fold enrichment (6-mer frequency, TF over GST control)
ETV5
  binding signal: 1.22 fold enrichment (6-mer frequency, TF over GST control)
HSF1
  binding signal: 1.79 fold enrichment (6-mer frequency, TF over GST control)
SPIC
  binding signal: 1.38 fold enrichment (6-mer frequency, TF over GST control)
ELF4
  binding signal: 1.3 fold enrichment (6-mer frequency, TF over GST control)
ELK4
  binding signal: 1.32 fold enrichment (6-mer frequency, TF over GST control)
ETV2
  binding signal: 1.34 fold enrichment (6-mer frequency, TF over GST control)
ELF3
  binding signal: 1.25 fold enrichment (6-mer frequency, TF over GST control)
CRX
  binding signal: 2.18 fold enrichment (6-mer frequency, TF over GST control)
ETV1
  binding signal: 1.23 fold enrichment (6-mer frequency, TF over GST control)
ERF
  binding signal: 1.27 fold enrichment (6-mer frequency, TF over GST control)
ETV3L
  binding signal: 1.32 fold enrichment (6-mer frequency, TF over GST control)
ETS2
  binding signal: 1.2 fold enrichment (6-mer frequency, TF over GST control)
SPDEF
  binding signal: 1.21 fold enrichment (6-mer frequency, TF over GST control)
ETV7
  binding signal: 1.36 fold enrichment (6-mer frequency, TF over GST control)
ELF5
  binding signal: 1.19 fold enrichment (6-mer frequency, TF over GST control)
ETV3
  binding signal: 1.23 fold enrichment (6-mer frequency, TF over GST control)
ETV6
  binding signal: 1.2 fold enrichment (6-mer frequency, TF over GST control)
